From ChEMBL document CHEMBL3988442, “University of Dundee, Small-Polar-MMV Screening Library” (2021)

Biological target: Shiga toxin 2 (Escherichia coli O157:H7) (UniProt P09385+P09386)
Experiment: E. coli 0.157:H7 Shiga Toxin SOP - stx2 screening assay
Format: functional
Set-up: scale not given: direction of the effect not stated beside the values
Settings: 30 µM

Row | Compound | Percent Effect [%]
1 | Cc1nc(CN2CCN(Cc3nccn3C)CC2)no1 | 6.4
2 | Cc1nn(C)c(Cl)c1C(=O)NCC(c1ccsc1)N(C)C (stereo not given) | -7.76
3 | CC(C)c1ncc2c(n1)CN(Cc1nc(Cc3ccccc3)no1)CC2 | -0.282
4 | Cc1csc(N2CCCN(C(=O)C3(C#N)CCCCC3)CC2)n1 | 27.1
5 | O=c1[nH]c2nc(N3CCSCC3)ncc2c(=O)n1-c1cccc(F)c1 | -14.3
6 | Cc1n[nH]c(C2CN(C(=O)c3ccco3)CCO2)n1 (stereo not given) | 5.26
7 | Cn1cnnc1C1CCCN(C(=O)c2cc(Cl)c3c(c2)OCO3)C1 (stereo not given) | -2.91
8 | CN(Cc1nccn1CC(F)(F)F)C(=O)c1ccc(F)c(F)c1 | 0.723
9 | CC(C)c1noc(CCCC(=O)NC2CCS(=O)(=O)C2)n1 (stereo not given) | -17.4
10 | Cc1ccoc1C(=O)N1CC[C@H]2O[C@@H](C)C[C@H]2C1 | -17.1
11 | Cc1ccc(NC2CCN(C(=O)c3ccc(Cl)o3)CC2)nn1 | 7.55
12 | CC(C)NS(=O)(=O)c1cc(C(=O)O)cc(-c2ccc(CN(C)C)cc2)c1 | -20.1
13 | CCC(=O)N1CCC(O)(c2ncc(OC)nc2OC)CC1 | 16.1
14 | COC(CNC(=O)N1CCC(n2cncn2)CC1)c1ccccc1 (stereo not given) | 7.26
15 | Cc1nn(C(C)C)c(C)c1NC(=O)c1ccncc1 | -15.8
16 | CCc1nc2n(n1)CC(NCc1noc(-c3ccccc3)n1)CC2 (stereo not given) | -17.9
17 | CS(=O)(=O)N1CCCC12CCCN(S(=O)(=O)c1ccc(F)cc1)C2 (stereo not given) | 7.82
18 | NC(=O)c1ccc2c(c1)nc1n2CCN(Cc2ccccc2)C1 | -9.11
19 | COc1cccc(CN2CCCC3(CCN(C(=O)c4ccco4)C3)C2)c1 (stereo not given) | -1.7
20 | COc1ccc(NC(=O)C2CCOC2)c(N2CCN(C(C)=O)CC2)n1 (stereo not given) | -6.14

Row | Compound | Percent Effect [%]
21 | CN(Cc1nnc(C2CC2)o1)C1CCN(CCCc2cnn(C)c2)C1 (stereo not given) | -45.6
22 | CC1CN(CC(=O)NC2CCCC2)CCN1c1ccc2nncn2n1 (stereo not given) | -41.8
23 | Cc1cnn(CC2CCCCN2C(=O)c2ccc3nnc(C)n3c2)c1 (stereo not given) | 21.9
24 | COc1cccc(OCc2cc(C(=O)NC[C@H]3CCCN3)n[nH]2)c1 | -1.49
25 | CCn1c(C)cc(C(=O)N2CCCC(n3nc(C)nc3C)C2)c1C (stereo not given) | 16
26 | O=C(c1cc[nH]n1)N1CCC(Nc2cccnn2)CC1 | -20.2
27 | c1nc2c(c(C3CC3)n1)CCN(CC1CCOC1)CC2 (stereo not given) | -6.27
28 | CS(=O)(=O)c1snnc1C1CCN(Cc2ccncc2)CC1 | 0.0805
29 | Cc1nn(C)c(Cl)c1C1CCCN1C(=O)c1cc[nH]n1 (stereo not given) | -8.07
30 | O=C(c1ccnnc1)N1C[C@H](Oc2cccnc2)[C@H]2OCCC[C@H]21 | 3.62
31 | O=C(NCCO)C1(Cc2cc(-c3ccc(F)cc3F)no2)CCOCC1 | 1.08
32 | Cc1cnn(C2CCCN(C(=O)Cc3cn4ccccc4n3)C2)c1 (stereo not given) | -40.6
33 | CN1[C@H](Cn2cncn2)C[C@@H]2CN(Cc3cccc(C#N)c3)CC[C@@H]21 | -24.3
34 | Cc1csc(N2CCN(C(=O)CCc3ccccn3)CC2)n1 | 20.4
35 | Cc1ccccc1C(=O)NCc1ccc(N2CCNC(=O)C2)c(F)c1 | 0.0326
36 | Cc1cnn(CCNCC(O)COc2c(C)ccc(C)c2C)c1 (stereo not given) | -6.89
37 | CCn1cc2c(n1)CN(Cc1ccoc1)CC2COCC1CC1 (stereo not given) | 13.8
38 | CCc1nc(CNCC2CCCN2c2cc(NC)ncn2)cs1 (stereo not given) | -5.66
39 | O=C(Cn1cnc(-c2ccccc2)cc1=O)Nc1ccncc1 | -36.3
40 | CCc1nc(CN2CCCN(Cc3cnn(C)c3)CC2)no1 | -4.68
